# Source: ChEMBL document CHEMBL4649997, “Data for probe TP-472” (2021)
# Key:
# [1] = biological target: Bromodomain-containing protein 4 (Homo sapiens) (UniProt O60885); conditions: Compound concentration 10.0 uM, Protein concentration 2.0 uM
# [2] = biological target: T1, Transcription intermediary factor 1-alpha (Homo sapiens) (UniProt O15164); conditions: Compound concentration 10.0 uM, Protein concentration 2.0 uM
# T1 sequence (whole entry): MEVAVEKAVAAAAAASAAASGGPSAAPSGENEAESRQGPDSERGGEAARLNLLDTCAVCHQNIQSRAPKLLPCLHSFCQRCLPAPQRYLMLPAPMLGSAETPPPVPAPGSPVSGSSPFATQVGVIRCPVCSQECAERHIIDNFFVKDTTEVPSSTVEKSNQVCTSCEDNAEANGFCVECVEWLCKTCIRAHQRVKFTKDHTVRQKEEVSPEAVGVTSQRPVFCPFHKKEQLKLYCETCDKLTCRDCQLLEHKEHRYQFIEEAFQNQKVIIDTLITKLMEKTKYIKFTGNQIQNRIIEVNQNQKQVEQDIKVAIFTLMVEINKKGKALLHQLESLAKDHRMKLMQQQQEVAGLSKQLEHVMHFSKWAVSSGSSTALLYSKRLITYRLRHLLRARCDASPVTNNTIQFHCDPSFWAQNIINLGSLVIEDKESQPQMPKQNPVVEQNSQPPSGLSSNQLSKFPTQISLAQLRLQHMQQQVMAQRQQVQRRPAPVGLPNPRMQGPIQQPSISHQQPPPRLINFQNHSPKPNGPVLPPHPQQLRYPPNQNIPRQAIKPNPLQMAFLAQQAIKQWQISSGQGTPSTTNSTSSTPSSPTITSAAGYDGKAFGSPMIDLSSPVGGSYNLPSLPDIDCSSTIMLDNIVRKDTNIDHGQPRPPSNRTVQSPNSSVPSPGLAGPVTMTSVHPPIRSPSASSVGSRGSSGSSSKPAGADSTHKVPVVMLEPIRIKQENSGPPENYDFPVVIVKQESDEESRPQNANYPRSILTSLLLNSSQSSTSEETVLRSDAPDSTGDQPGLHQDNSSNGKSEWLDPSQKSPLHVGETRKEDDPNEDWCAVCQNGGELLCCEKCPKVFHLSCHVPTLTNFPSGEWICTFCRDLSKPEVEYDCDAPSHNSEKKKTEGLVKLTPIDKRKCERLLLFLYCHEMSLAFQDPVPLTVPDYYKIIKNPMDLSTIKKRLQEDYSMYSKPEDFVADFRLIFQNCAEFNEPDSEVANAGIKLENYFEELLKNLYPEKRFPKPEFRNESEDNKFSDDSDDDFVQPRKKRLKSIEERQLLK
smiles,measurement,setting,value
CC(=O)c1cc(-c2cc(C(=O)NC3CC3)ccc2C)c2ncccn12,ΔTm,[1],0.28 °C
same,ΔTm,[2],0.37 °C
